Screening results (PubChem BioAssay)
This is a sample that favours compounds with a hit; in the whole collection about 4% have one here.
TROY signal inh: inhibitors of TROY-driven NF-kB signaling, primary screen, Q293 LMP1-TROYcd cells, NF-kB luciferase, uHTS; Q293 LMP1-TROYcd NF-kB luciferase reporter, 4 h; inhibition, % at 10 µM; 0.98% of 360,000 active;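 active = compounds whose plate-normalised and pattern-corrected inhibition of the luciferase reporter signal at the single screening dose is 50% or more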
HIF-2a block: HIF-2a reporter inhibitors, primary screen, luminescence, 786-0 RCC cells; 786-0 RCC cells HIF-2a reporter, luciferase luminescence, overnight; inhibition, % at 18.8 µM; 0.72% of 360,000 active; AID 624352, 2012;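 active = inhibition of the luminescence signal of 40% or more relative to plate controls, in a single-dose primary screen at 18.75 µM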
CF NFkB inh: inhibitors of PAF-induced NF-kB signaling, primary screen, cell-based, GFP fluorescence, uHTS; KKLEB NF-kB-GFP reporter, GFP fluorescence overnight; inhibition, % at 5 µM; 0.86% of 360,000 active; AID 588850, 2011;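 active = at least 50% inhibition at 5 µM, scaled per plate between neutral and stimulator controls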;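 note: PAF is a Pseudomonas aeruginosa culture filtrate used as stimulus; plate controls were PAF-stimulated DMSO wells for no effect and unstimulated DMSO wells for full effect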
KKLEB cytotox: cytotoxicity in KKLEB CF airway cells, primary screen, cytotoxicity control for CF NF-kB inhibitor project, cell-based, uHTS, fluorescence assay plates. 0.36% of 360,000 active. KKLEB CF airway cells viability, ATPlite luminescence, overnight; active compounds read low; cells stimulated with P. aeruginosa culture filtrate. AID 602141, 2011. activity change (cytotoxicity), % at 5 µM;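 active = corrected activity change at or below -50% at 5 µM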
TWEAK Fn14 block: inhibitors of TWEAK-Fn14 signaling, primary screen, luciferase reporter cells, uHTS; TWEAK-stimulated Fn14 reporter cells, luciferase luminescence, 8 h; 2% of 360,000 active; inhibition, % at 10 µM; in the data active = inhibition above about 50%
Peg3 prom inh: Peg3 promoter-driven luciferase inhibitors, primary screen, cell-based, HeLa, luciferase luminescence; AID 588405, 2011; 1.7% of 360,000 active; HeLa PEG-Prom luciferase reporter, overnight; inhibition, % at 20 µM;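 active = inhibition of at least 50% at 20 µM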
Numbers without * were called inactive; / = no result given.

SMILES	TROY signal inh	HIF-2a block	CF NFkB inh	KKLEB cytotox	TWEAK Fn14 block	Peg3 prom inh
Cc1ccc(CCNC(=O)C2CCCN(S(C)(=O)=O)C2)cc1 (stereo not drawn)	-5.1	7.1	6.4	1.4	17.9	13.6
COc1ccc(Cc2nc3ccc(C(=O)N4CCCCC4CO)cc3o2)cc1OC (stereo not drawn)	14.5	-0.9	-13.2	-4.8	-2.0	0.4
Cc1ccc(Cn2c(C(C)Nc3nc(-c4ccc(F)cc4)cs3)nc3cc(Cl)c(Cl)cc32)cc1 (stereo not drawn)	45.4	-29.6	19.5	-9.5	51.9*	15.5
CN1CCN(C(c2ccccn2)c2cc(Cl)c3cccnc3c2O)CC1 (stereo not drawn)	-6.0	20.3	22.3	-32.0	-11.7	15.5
COc1ccc(CC(N)c2csc(NC(=O)Nc3ccccc3Cc3ccccc3)n2)cc1 (stereo not drawn)	-5.3	4.0	3.2	3.3	-16.1	104.0*
NC(Cc1ccc(F)cc1)c1csc(NC(=O)NC(c2ccccc2)c2ccccc2)n1 (stereo not drawn)	22.5	-16.6	31.3	-30.9	12.0	96.2*
CC1(C)CC(=O)c2sc(NC(=O)c3cccs3)nc2C1	-27.4	-50.6	-11.8	-16.0	53.7*	-71.5
O=C(OCC(=O)N1CCN(C(=O)c2ccco2)CC1)c1ccccc1C(=O)c1ccccc1	/	22.3	4.4	1.8	78.8*	6.9
COc1cccc(C(=O)NCCCNc2nc3cc(C)cc(C)c3cc2C#N)c1	-4.5	7.5	10.1	-23.2	15.7	66.0*
CC(=O)[C@H]1CC[C@H]2[C@@H]3C=CC4=CC(=O)CC[C@@]4(C)[C@@H]3CC[C@]12C	-12.6	-3.1	-4.9	5.5	-4.2	-4.6
CCOC(=O)C1=CCN(S(=O)(=O)c2ccc(C)cc2)C1c1cccc(Br)c1 (stereo not drawn)	17.4	14.0	-0.9	-13.6	8.9	29.6
O=C(Nc1cccc2ccccc12)ON=C1CCCCC1	76.0*	-29.2	-9.8	-2.8	80.7*	-60.7
Cn1c(CSCc2ccc(Cl)cc2)nnc1SCC(=O)Nc1nccs1	28.5	21.3	-4.6	3.8	19.1	28.2
COc1ccc(OC)c(/C=C/C(=O)N2CCCc3ccccc32)c1	-21.2	-86.9	-12.1	4.2	-32.7	-57.4
O=C(Nc1cccc(-c2cccc(Cl)c2)c1)C1CCN(Cc2ccc(CO)o2)CC1	-8.9	-13.8	40.4	-24.0	8.9	54.5*
O=C1/C(=C/c2ccccc2)CCCc2ccccc21	-26.4	-64.4	-7.0	-1.2	-15.3	-55.8
Cc1nn2cc(-c3ccccc3)nc2s1	8.8	-64.4	6.9	-7.8	57.0*	-113.2
Cc1cc(NCCCCCCCNc2cc(C)nc3cc([N+](=O)[O-])ccc23)c2ccc([N+](=O)[O-])cc2n1	33.6	32.9	7.0	10.7	77.0*	102.0*
COc1ccc(-c2oc3ccc(N4CCOCC4)cc3c2C#CCO)cc1	54.3*	-17.9	-18.5	4.3	97.1*	82.9*
COc1ccc(N=C2S/C(=C\c3ccc(N4CCOCC4)o3)C(=O)N2CCc2c[nH]c3ccccc23)cc1	15.6	92.1*	-9.0	-16.5	96.5*	100.6*
Cc1cccc(NC(=O)C23CCC(C)(C(=O)O2)C3(C)C)c1 (stereo not drawn)	4.1	10.2	-5.6	-4.6	3.1	16.8
COc1cccc(COC(=O)c2cc(S(=O)(=O)N3CCOCC3)ccc2Cl)c1OC	9.4	12.9	-24.1	7.9	84.8*	-14.5
CCCCCC(=O)N1C[C@@H](n2cc(C3CC3)nn2)[C@H](O)C[C@@H]1c1ccc(C)cc1	-11.5	10.7	-18.5	4.5	-2.3	21.9
COc1cc2sc(-c3ccc(S(C)(=O)=O)cc3)c(-c3ccc4c(c3)OCO4)c2cc1OC	-16.5	15.5	32.1	-18.0	-51.9	32.9
CC(=O)Nc1ccc(/C=C2\CCc3ccccc3C2=O)cc1	71.4*	-234.4	4.1	-57.3*	76.0*	-307.8
CCCCNC(=O)Oc1ccc(C(=O)N2c3ccccc3NC(=O)C2C)cc1 (stereo not drawn)	5.7	8.5	9.6	4.6	12.9	0.5
